# Bioassay records deposited in PubChem BioAssay by Bradner/Qi Labs at DFCI.
# CBX7 inh – CBX7 inhibition, primary AlphaScreen. O95931. AlphaScreen His6-CBX7 / biotin-H3K27me3 peptide binding; hits give low values. normalised signal (fraction of DMSO) (test concentration not listed). actives 1.1% (n = 66,000); in the data active = normalised signal below about 0.5
# Target sequence (O95931 whole entry, looked up): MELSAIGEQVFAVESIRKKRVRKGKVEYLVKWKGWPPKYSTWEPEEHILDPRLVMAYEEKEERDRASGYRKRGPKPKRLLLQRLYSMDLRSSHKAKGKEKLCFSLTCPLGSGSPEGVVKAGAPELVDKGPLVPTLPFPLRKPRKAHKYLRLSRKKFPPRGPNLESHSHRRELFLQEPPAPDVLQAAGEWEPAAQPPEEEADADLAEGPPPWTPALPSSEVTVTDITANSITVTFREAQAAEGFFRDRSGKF
# * = called active by the depositor. This is one part of a sample in which hits are shown more often than they occur.
SMILES,CBX7 inh
CCOC(=O)c1c(C)n(Cc2ccccc2)c2ccc(OCC(O)CN3CCCCCC3)cc12 (stereo not drawn),0.574
COc1ccc(/C=C/c2nc3ccccc3c(=O)n2-c2ccc(Cl)cc2C)cc1,1.19
CCCCOc1ccc(C2SCC(=O)Nc3c2c(C)nn3-c2ccccc2)cc1 (stereo not drawn),0.939
CCCCNC(=O)CN1C(=O)C(CC(C)C)N=C(c2ccccc2)c2ccccc21 (stereo not drawn),0.931
CCOc1ccc(-n2c(/C=C\c3ccc(F)c(F)c3)nc3ccccc3c2=O)cc1,0.969
COc1ccc2[nH]c(C)c(CCNCc3ccc(OC(F)(F)F)cc3)c2c1,0.419*
CCOc1cc(CNCCc2c(C)[nH]c3ccc(OC)cc23)ccc1OC,0.723
CCC(C(=O)Nc1cccc(Cl)c1)N1C(=O)C(C)N=C(c2ccccc2)c2ccccc21 (stereo not drawn),1.19
COc1ccc2[nH]c(C)c(CCNCc3ccc4ccccc4n3)c2c1,0.545
COc1ccc(CNCCc2c(C)[nH]c3ccc(OC)cc23)c(F)c1,0.616
CCOc1ccccc1CN(CCc1ccc2c(c1)OCO2)Cc1ccccc1OC,0.947
COc1ccc2[nH]c(C)c(CCNCc3cccc(OC)c3OC)c2c1,0.615
COc1ccc(F)c(CNCCc2c(C)[nH]c3ccc(OC)cc23)c1,0.373*
CCOc1ccccc1NC(=O)C(CC)N1C(=O)C(C)N=C(c2ccccc2)c2ccccc21 (stereo not drawn),1.2
CCN(CC)S(=O)(=O)c1ccc2oc(C(=O)N3CCC4(CC3)OCCO4)c(C)c2c1,1.11
COc1ccc2[nH]c(C)c(CCNCc3cccc(C(F)(F)F)c3)c2c1,0.201*
CCCCc1ncc(CNCCc2c(C)[nH]c3ccc(OC)cc23)[nH]1,0.995
CC(C)(O)c1ccc(C(=O)C2CN3CCC2CC3)s1 (stereo not drawn),1.09
Cc1ccc(NC(=O)CN2C(=O)C(C)N=C(c3ccccc3)c3cc(Cl)ccc32)cc1C (stereo not drawn),0.757
CCOc1ccc(CN(CCc2ccc3c(c2)OCO3)Cc2ccccc2)cc1,1.07
CCOc1ccccc1CN(CCc1ccc2c(c1)OCO2)Cc1ccc(F)c(F)c1,0.471*
COc1ccc2[nH]c(C)c(CCNCc3ccc(F)cc3)c2c1,0.505
COc1ccc(OC)c(CNCCc2c(C)[nH]c3ccc(OC)cc23)c1,0.712
COc1ccc2[nH]c(C)c(CCNCc3ncc[nH]3)c2c1,0.176*
COc1ccc2[nH]c(C)c(CCNCc3cccc(F)c3)c2c1,0.51
